This is part of a sample that, as a whole, favours compounds with a hit. Of some 79,000 tested, about 15% had one in any assay. Values without a mark were called inactive. Calls of active or inactive are those of the source. Rule as the data show it: active = growth inhibition above about 70%; inactive = the rest. Where a SMILES comes first, the peptide text is derived from it. Bridges are numbered along the chain shown (N, C = ends). [ ]: non-standard residue; d: D form. The star is where a group is joined. ξ: configuration not given here. ξNMePhe(4-NMe2) = CNC(Cc1ccc(N(C)C)cc1)C(=O)O; Picolinoyl(3-OH) = O=C(c1ncccc1O)*; ξPip(4-oxo) = O=C1CCNC(C(=O)O)C1; Phg = N[CH](C(=O)O)c1ccccc1; Abu = CC[CH](N)C(=O)O
Columns and labels:
[1] = NCI Yeast Anticancer Drug Screen. Data for the rad50 strain (AID 155);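 also: 0% = growth of vehicle-only cultures of the same strain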; conditions: S. cerevisiae rad50 strain growth inhibition; at 50.0 µM; stronger effect = higher value
Procedure, shortened: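 Inhibition values express reduced yeast growth in compound-treated cultures relative to vehicle-treated controls.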

[2] = NCI Yeast Anticancer Drug Screen. Data for the mec2-1 strain (AID 157); conditions: S. cerevisiae mec2-1 strain, at 50.0 µM, stronger effect = higher value
Procedure, shortened: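 Readout is yeast growth inhibition, normalised to vehicle-treated controls, in the mec2-1 strain exposed to compound.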

[3] = NCI Yeast Anticancer Drug Screen. Data for the sgs1 mgt1 strain (AID 161);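 also: 0% = growth of cultures given vehicle only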; conditions: S. cerevisiae sgs1 mgt1 strain, at 50.0 µM, stronger effect = higher value
Procedure, shortened: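 Percent growth inhibition was derived by comparing compound-exposed mutant yeast with vehicle-exposed cultures. The strain carries alterations in DNA damage repair.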

[4] = NCI Yeast Anticancer Drug Screen. Data for the cln2 rad14 strain (AID 165);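 also: 0% = growth equal to vehicle treated cultures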; conditions: S. cerevisiae cln2 rad14 strain, at 50.0 µM, stronger effect = higher value
Procedure, shortened: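 Relative to vehicle controls, growth inhibition of compound-treated cln2 rad14 yeast was recorded.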

[5] = NCI Yeast Anticancer Drug Screen. Data for the bub3 strain (AID 167); conditions: S. cerevisiae bub3 mutant strain, at 50.0 µM, stronger effect = higher value
Procedure, shortened: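 Steps: expose the mutant yeast strain to compound; grow alongside vehicle-treated cultures; measure growth; express inhibition against the vehicle cultures.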

[6] = NCI Yeast Anticancer Drug Screen. Data for the mlh1 rad18 strain (AID 175); conditions: S. cerevisiae mlh1 rad18 strain growth inhibition; at 50.0 µM; stronger effect = higher value
Procedure, shortened: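 Test agents were incubated with a yeast strain of defined genotype (DNA damage repair defect). Inhibition of growth was derived by comparison with vehicle-exposed cultures.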

| SMILES | growth inhibition [1] | growth inhibition [2] | growth inhibition [3] | growth inhibition [4] | growth inhibition [5] | growth inhibition [6] |
| --- | --- | --- | --- | --- | --- | --- |
| CCCCOC(=O)c1ccc(C(C)C)cc1 | 8.85% | 6.85% | 8.65% | -19.4% | 7.55% | 4.35% |
| CC(=O)c1sc2c(c1OC(=O)c1ccc(Cl)cc1Cl)c(=O)n(-c1ccccc1)c(=S)n2-c1ccccc1 | -3.95% | -23.3% | -19.4% | -5.65% | -6.55% | -3.85% |
| C/C(=C\c1ccc([N+](=O)[O-])cc1)C(=O)O | 23.6% | 23.1% | 19.2% | 12.2% | 31.4% | 47.5% |
| CC1=CC(=O)c2ccccc2C1=O | 14.4% | 15.3% | 0.1% | 13.2% | 25.6% | 18.2% |
| O=C(O)/C=C/c1ccc2c(c1)CCC2 | 28.6% | 18.1% | 48.4% | 23.8% | 50.6% | 42.2% |
| CCOC(=O)Nc1cc2c(c(N)n1)N=C(c1ccccc1)CO2 | 37.5% | 27.7% | 34% | 16.5% | 14.8% | -21.9% |
| CN(C)/N=C/c1ccccc1O | 1% | 4% | -16.9% | -6.85% | -21.6% | 2.9% |
| S=C1NCc2cncnc2N1 | -13.7% | -2.05% | -6.9% | -8.7% | 3.85% | 18.8% |
| C=CC(=O)OCCCCCCCC | 5.4% | -14.3% | -29.4% | -34.5% | 2.4% | 2.85% |
| O=[N+]([O-])c1ccc(Sc2ccncn2)c([N+](=O)[O-])c1 | 24.7% | 16.6% | 8.9% | -5.55% | -12.3% | 30.8% |
| CC(C)COC(=O)COC(=O)OCCOCCOC(=O)OCC(=O)OCC(C)C | 36.5% | -8.7% | 17.4% | -26.9% | 26.1% | 8.6% |
| O=C(OCC(O)C1OC(c2ccccc2)OC(COC(=O)c2ccccc2)C1O)c1ccccc1 (stereo not drawn) | 5.85% | 4.85% | 13.6% | 16.6% | 1% | 11.9% |
| C[C@]12CC[C@@H]3c4ccc(OCC(=O)O)cc4CC[C@H]3[C@@H]1CCC2=O | 16% | 0.35% | -18.7% | -8% | 5.6% | 2.05% |
| COc1ccccc1C1OC2=Nc3cc(C)c(C)cc3NC2C1=O (stereo not drawn) | 11.1% | -9.95% | -1.95% | -9.25% | -21.1% | 5.95% |
| COCCOCCCl | 10% | -19.3% | -12.5% | -7.95% | -6.5% | -6.7% |
| O=C1C[C@H](c2ccccc2)[C@H](c2ccccc2)C1 | 24.2% | 4.85% | 10.4% | -4.25% | -5.55% | 9.8% |
| COc1ccc(C)cc1OC | 26.3% | 12.9% | 1.3% | 0.6% | -8.2% | -5.65% |
| CC1(C)N=C(N)N=C(N)N1c1ccc(Cl)cc1 | 19.7% | 3.35% | 0.4% | -20.2% | 3.85% | 35.7% |
| COC(=O)C(C)Oc1ccc(OC#N)cc1 (stereo not drawn) | -21.3% | -14.1% | 8.9% | -3% | 6.25% | 23.5% |
| COc1nc(N)nc2c1ncn2C1OC(CO)CC1O (stereo not drawn) | 13.4% | -3.2% | -3.5% | 10.9% | 0.55% | 25.8% |
| CCCCCCCCCCC1CO1 (stereo not drawn) | 4.95% | -4.15% | -7% | -23.1% | -13.9% | -8.05% |
| N#C/C(=C\c1cc(O)c(O)c(O)c1)C(N)=O | 29.8% | -14.8% | 24.6% | 2.6% | 25.7% | 35.5% |

| SMILES | growth inhibition [1] | growth inhibition [2] | growth inhibition [3] | growth inhibition [4] | growth inhibition [5] | growth inhibition [6] |
| --- | --- | --- | --- | --- | --- | --- |
| Cc1cc(=O)[nH]c(NN=C2CCCC2)n1 | -27.9% | -52.5% | -35.4% | -2.6% | -33.5% | -27.1% |
| COc1ccc(/C=C/c2cccc[n+]2C)cc1 | 1.35% | 1.3% | -7.1% | 0.55% | -9.9% | -11.2% |
| CC(=O)NCc1cc(C)c(C)cc1C | 12.5% | -20.1% | 1.25% | 9.15% | 5.3% | 8.5% |
| Cc1cc(NC(=O)CSCC(=O)O)no1 | -19.2% | -34.5% | -2.45% | 7.8% | -7.8% | -2.75% |
| Oc1ccccc1O | 11.7% | 6.7% | 8.85% | -11.7% | -1.6% | 8.25% |
| O=C1NC(=O)C2C(=O)NC(=O)C1C21CCc2ccccc21 (stereo not drawn) | -8.5% | -16.6% | -23.5% | -4.25% | -41.9% | -7.45% |
| Nc1ccccc1C(=O)Nc1ccc(Cl)cc1Cl | -9.1% | -22.4% | 7.4% | 4.85% | 21.9% | 2.35% |
| COC(=O)Nc1nc2ccc(C(=O)c3ccc(F)cc3)cc2[nH]1 | -9% | -6.35% | -30.2% | -26.4% | -17.5% | -43.9% |
| NCCC(=O)c1ccc(Cl)cc1 | 45.4% | -10.4% | 6.8% | 4.45% | -9.6% | 19.8% |
| C[C@@H](c1ccccc1)[C@@H](C(=O)O)c1ccccc1 | 8.3% | 5.4% | 8.3% | -38.6% | -5.65% | 29.7% |
| NNc1ccccc1C(=O)O | 4.4% | -3.05% | -2.55% | -4.15% | -2% | 14.8% |
| Cc1nc2ccccc2c(C(=O)O)c1O | 9.45% | -10.2% | 1.5% | 6.65% | 11.1% | 19.9% |
| N#Cc1c(N)sc(=S)c2c1CCCC2 | 9.65% | 9.85% | 29.4% | 1.8% | -2.05% | 11.4% |
| Nc1ccc(C(=O)c2ccc(N)c(Br)c2)cc1Br | 15% | -0.85% | 6.6% | -77.9% | 43.3% | 4.05% |
| COC(=O)/C=C\C(=O)OC | 16.1% | 6.85% | -15.1% | -5.65% | -10.3% | 14.7% |
| CN(C)Cc1cc(C(C)(C)CC(C)(C)C)ccc1O | 38.2% | -3.2% | 6.3% | -43.9% | 17.1% | 42.5% |
| CC1CCCC(CC(N)=O)CC1 (stereo not drawn) | 7.8% | 1.05% | 2.1% | 1.3% | 0.7% | 4.2% |
| CCC1NC(=O)C(NC(=O)c2ncccc2O)C(C)OC(=O)C(c2ccccc2)NC(=O)C2CC(=O)CCN2C(=O)C(Cc2ccc(N(C)C)cc2)N(C)C(=O)C2CCCN2C1=O (stereo not drawn) (tested in a mixture with another compound) ({Picolinoyl(3-OH)}-T[Abu]P[ξNMePhe(4-NMe2)][ξPip(4-oxo)][Phg]; ester 1-C; configuration not given here) | 19.4% | -5.15% | 3.3% | 20.7% | 9.45% | -14.7% |
| FC(F)(F)c1ccc2c(c1)N(CCCN1CCN(C3CC3)CC1)c1ccccc1S2 | 99.3% (active) | 99.3% (active) | 99.7% (active) | 99% (active) | 99% (active) | 99.5% (active) |
| Cc1ccc(CCCC(=O)O)c(C)c1 | 6.5% | -0.25% | 22.1% | 1.45% | 28.9% | 45.6% |
| CCCCCCCCOC(=O)c1ccccn1 | -6.75% | 0.3% | -8.05% | -59% | 16.6% | -3.2% |
